# Bioassay records deposited in PubChem BioAssay by National Center for Advancing Translational Sciences (NCATS).
# ALDH1A1 inh = inhibitors of human aldehyde dehydrogenase 1A1. P00352. Purified ALDH1A1, NADH fluorescence, propionaldehyde substrate. Potency, µM (series often up to 75.3 µM), for the others: at the top dose activity, negative = inhibition, usual class: inhibitors. 220,000 compounds, 7.3% hits;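 note: potency is the fitted concentration of half-maximal effect; plate controls were no enzyme wells and a reference inhibitor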
# LMNA splice mod = modulators of lamin A splicing | HeLa LMNA splicing GFP/RFP minigene ratio, 48 h | 200,000 compounds, 0.01% hits | Potency, µM (highest dose often 46.1 µM), for the others: at the highest dose ratio change, negative = inhibition, actives largely listed as inhibitors; active = well fitted inhibition curve with a large enough effect in the signal ratio, with a control signal flat, not every such curve was filed as active; inconclusive = small, poorly fitted or top-dose-only effect, or effect the other way, or a change in a side signal; the % refers to the signal ratio; note: potency is the fitted concentration of half-maximal effect
#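 Read-out is the ratio of GFP to DsRed2 object intensity, acquired by 488 nm laser-scanning cytometry on HeLa lamin A-EGFP minigene reporter cells. Compound incubation 48 hrs at 37 °C in Opti-MEM with 2% FBS; DMSO 0.5% final.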
# HPGD inh = HPGD (human) dehydrogenase inhibition; purified HPGD, NADH fluorescence kinetic, PGE2 substrate; AID 894; Potency, µM, inactives show at the highest dose activity change, negative = inhibition, hits mostly inhibitors; P15428; 150,000 compounds, 4.3% hits; note: potency is the fitted concentration of half-maximal effect
# Target sequence (P15428 whole entry, looked up): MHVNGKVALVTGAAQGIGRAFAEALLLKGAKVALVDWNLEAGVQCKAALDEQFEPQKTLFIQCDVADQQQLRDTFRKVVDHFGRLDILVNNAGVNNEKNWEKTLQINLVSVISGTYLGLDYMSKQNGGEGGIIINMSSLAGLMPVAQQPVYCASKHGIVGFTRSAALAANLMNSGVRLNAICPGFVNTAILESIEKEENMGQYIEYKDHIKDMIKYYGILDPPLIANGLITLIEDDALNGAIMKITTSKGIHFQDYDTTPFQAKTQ
#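 20 nM HPGD preincubated 15 min at room temperature with compound in 50 mM Tris-HCl pH 8, 0.01% Tween 20. Started with 1 mM NAD+ and 30 uM prostaglandin E2; NADH fluorescence (360/450 nm) read 5 times over 30-s intervals, last minus first.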
# 12-hLO inh = inhibitors of human 12-lipoxygenase (ALOX12). P18054. purified 12-hLO, xylenol orange hydroperoxide absorbance. Potency, µM (series often up to 57.1 µM), for inactives: top-dose activity change, negative = inhibition, hits mostly inhibitors. 150,000 compounds, 0.12% hits. AID 1452; active = well fitted inhibition curve with a large enough effect; inconclusive = small, poorly fitted or top-dose-only effect; note: potency is the fitted concentration of half-maximal effect; nearly all actives have a fitted effect of over 55% in size
#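 Xylenol orange chromogenic assay: hydroperoxide from 12hLO oxidises Fe(II), giving red-shifted Fe(III)-XO absorbance. Conditions: 150 nM enzyme, 40 uM arachidonic acid, 25 mM Hepes pH 7.0, 0.01% Triton X-100, 30 min, room temperature.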
# PNC inhibitor = inhibitors of perinucleolar compartment assembly | PC3M PTB-GFP, PNC prevalence imaging, 16 h; active compounds read low | 140,000 compounds, 3.1% hits | activity change (PNC), negative = inhibition, % at 10 µM;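 active = readout at or below -70, meaning at least 70% loss of cells showing the perinucleolar compartment, a nuclear body marking cancer cells; inconclusive = readout between -30 and a set limit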;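 note: plate controls were DMSO wells for no effect and camptothecin positive control wells for full effect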
#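 Compounds are pinned in duplicate onto adhered PC3M cells stably expressing GFP-tagged PTB and incubated 16 h at 37 C. Cells are then fixed, nuclei stained with Hoechst, and PNC-positive cells counted.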
# * = called active by the depositor; ? = inconclusive; / = no result given; [ ] = remark or other dose. An excerpt weighted towards active compounds, which were near 10% of everything screened. Unless noted, calls come from the whole dose curve; as a rule, active = well fitted inhibition curve with a large enough effect (not every such curve was filed as active); inconclusive = small, poorly fitted or top-dose-only effect, or another doubt; inactive = no such curve, though single readings can be large or run the other way. Unless noted, % is set by controls: 0 for no effect and ±100 for the full control effect.
SMILES,ALDH1A1 inh,LMNA splice mod,HPGD inh,12-hLO inh,PNC inhibitor
Cc1cc(NC(=O)c2ccc([N+](=O)[O-])o2)ccc1NC(=O)c1ccco1,25µM*,/,/,/,/
O=C(O)CCCCCN1C(=O)/C(=C\c2ccncc2)SC1=S,-3%,?,-22%,4%,-90*
COc1ccc(Nc2nnc(SCc3cc(=O)n4ccsc4n3)s2)cc1,14µM*,5%,32µM*,-15%,?
COC(=O)c1c(C)oc2ccc(N(C(=O)c3ccncc3)S(=O)(=O)c3ccc(C)cc3)cc12,3%,?,-12%,-3%,?
COc1ccc(N2CCN(C(=O)CSc3nnc(Cn4nnc5ccccc54)n3C)CC2)cc1,14µM*,4%,-15%,-3%,?
COc1ccccc1NC(=O)c1nn(C)c2c1CS(=O)(=O)c1ccccc1-2,/,8%[46 µM],/,/,/
CN(C)CCNS(=O)(=O)c1ccc(Cl)cc1,2%,-11%,-15%,-1%,-100*
COc1ccc(C(=O)/C=C2/c3ccccc3CC(C)(C)N2C)cc1OC,24µM*,-4%,-10%,2%,-3
COc1ccc(CNc2ccnc(-c3cccc(NS(C)(=O)=O)c3)n2)c(OC)c1,1%,?,/,/,/
COc1ccc(N/C=C2/CCCCC2=O)cc1,11µM*,29%,25µM*,-12%,31
CC1(C)CC(=O)C2=C(C1)c1c(ccc3ccccc13)NC2c1cc([N+](=O)[O-])cc([N+](=O)[O-])c1O (stereo unspecified),11µM*,/,/,/,/
CN(Cc1ccccc1)C(=O)c1ccc2c(c1)OCCO2,?,8%,14µM*,5%,-27
Oc1ccc(Cc2nccc3cc(O)c(O)cc23)cc1O,-8%[13.5 µM],/,-10%,-7%[11.4 µM],/
CCOc1ccccc1NC(=O)c1cccc(NC(=O)c2ccco2)c1,2%,?,-12%,0%,-86*
O=C(COC(=O)C12CC3CC(CC(O)(C3)C1)C2)NC(=O)NCc1ccco1,-9%,6%,0%,1%,-28
Cc1cc(Cl)cc(C)c1OCC(=O)O,12%,2%,-7%,-2%,?
CCOC(=O)N1CCN(C(=O)c2ccc(CNS(=O)(=O)c3ccc(C)cc3)cc2)CC1,0%,?,-5%,-4%,?
O=C(CSc1ccccn1)Nc1ccc2c(c1)oc1ccccc12,-1%,-6%,25µM*,-1%,26
CC(=O)OCCCNc1cc(Sc2ccc(C)cc2)c2nonc2c1[N+](=O)[O-],-13%,-6%,-22%,-3%,?
CCOc1ccc(CCNC(=O)Cn2nc(-c3ccc(C)cc3)ccc2=O)cc1OCC,/,2%[46 µM],/,/,/
COc1ccc(Cc2nc(=S)[nH][nH]2)cc1Br,6.3µM*,-18%[46 µM],/,/,/
COc1ccc(NC(=O)/C(C#N)=C/c2ccc(Br)o2)cc1,0%,-20%,-20%,-3%,-1
COc1ccc(-n2c(=S)[nH]c3cc(C(=O)Nc4ccccc4OC)ccc3c2=O)cc1,16µM*,-4%,-13%,-1%,?
CCc1cccc(CC)c1NC(=S)NCCc1ccc(O)c(O)c1,22µM*,?,/,/,/
Cc1csc(=Nc2ccccc2)n1Cc1ccco1,15µM*,-1%[46 µM],/,/,/
SMILES,ALDH1A1 inh,LMNA splice mod,HPGD inh,12-hLO inh,PNC inhibitor
Cc1nc2cnc(N3CCOCC3)nc2n(C2CC2)c1=O,?,-7%,/,/,/
CC(C)C1Oc2ccccc2N(CC(=O)N(Cc2ccccn2)C2CC2)C1=O (stereo unspecified),4%,-19%,-8%,3%,-100*
O=C(NCc1ccccn1)c1cccc(NS(=O)(=O)c2ccccc2F)c1,1.3µM*,4%,-4%,-3%,25
CCOc1ccc(NC(=O)Cn2nnc3c(cnn3-c3ccc(F)cc3)c2=O)cc1,7.9µM*,4%[46 µM],/,/,/
CCC1=Nc2cc(C(=O)NCc3ccco3)ccc2Sc2ccccc21,?,?,-27%,0%,-7
Cn1c(=O)c(-c2ccc(Cl)cc2)nc2cnc(Oc3ccccc3)nc21,?,/,-8%,1%,/
Cc1onc(-c2ccccc2)c1C(=O)Nc1ccc(-c2nnc3n2CCCCC3)cc1,3%,?,7.1µM*,-3%,9
CCN(/N=C/c1ccc(Cl)cc1)c1cc(=O)n(C)c(=O)[nH]1,?,-7%,28µM*,-2%,6
CC(C)CN1CCCC2(CCN(C(=O)c3cc(C(F)(F)F)cc(C(F)(F)F)c3)CC2)C1,4%,/,-4%,-3%,/
CCOC(=O)c1ccccc1NC(=O)c1ccccc1SC,14µM*,?,-11%,-24%,-80*
CCn1nc(C)c(NC(=O)CCSc2nc(-c3ccco3)cc(C(F)(F)F)n2)c1C,28µM*,-7%,?,6%,-11
O=C(CCl)Nc1ccc(N=Nc2ccccc2)cc1,0.4µM*,?,-23%,-3%,-122*
COC(=O)Nc1sc2c(c1C(N)=O)CCCCCC2,8.9µM*,-13%,14µM*,2%,-8
N#CCCN(Cc1cccnc1)C(=S)NCc1ccco1,18µM*,/,/,/,/
N#CC(c1ccc(F)cc1)c1ccc(C(=O)c2ccccc2)cc1 (stereo unspecified),-39%,?,14µM*,9%,?
COc1ccc(-c2cc(C(=O)N3CC4(C)CC3CC(C)(C)C4)no2)cc1OC (stereo unspecified),-15%,9%,-25%,-3%,13
C=C1C[C@@]23C[C@@]1(O)CC[C@@H]2[C@]12C=C[C@@H](O)[C@](C)(C(=O)O1)[C@@H]2[C@@H]3C(=O)O,6%,/,-5%,-1%,/
Cc1ccc(/C=N/NC(=O)Cc2cccn2C)s1,3%,3%,7.1µM*,-7%,20
CCOC(=O)C1(Cc2ccc(OC)cc2)CCN(C(=O)CN2CCN(CC)CC2)CC1,25µM*,/,/,/,/
Cc1ccc(NC(=O)CN2C(=O)C3(SCC(=O)N3c3ccc(F)c(F)c3)c3ccccc32)c(C)c1 (stereo unspecified),/,0%[46 µM],/,/,/
COc1ccc(NC(=O)CSc2nnc(C3CC3)n2N)cc1,-15%,6%,-11%,3%,38
c1ccc2c(c1)ncn2Cc1nnc2sc(-c3ccncc3)nn12,10µM*,-8%,7.9µM*,0%,1
O=Cc1ccc(OC(=O)c2cccnc2)cc1,5µM*,-4%[46 µM],/,/,/
CCOC(=O)c1c(-c2ccccc2)csc1/N=C/C1C(=O)CCCC1=O,3.5µM*,?,-7%,-8%,38
Cc1ccc(O)c(Sc2cc(C)ccc2O)c1,-3%,?,16µM*,?,1
C[C@@H]1Cc2ccccc2N1NC(=O)c1ccc(Cl)c(S(N)=O)c1 (stereo partly specified),7.9µM*,?,-1%,-2%[25.6 µM],/
CC(=O)Oc1cccc(N2C(=O)C3C4C=CC(C4=C(C)C)C3C2=O)c1 (stereo unspecified),7.1µM*,4%,-11%,-8%,-18
CCc1ccc2c(-c3cccc(Cl)c3)nc(=O)n(CC)c2n1,?,/,-12%,-17%,/
